Laboratory results published in PubChem BioAssay AID916 (National Center for Advancing Translational Sciences (NCATS), 2007).
Records with an inconclusive call do not appear. Active and inactive are the calls of the source. The call rests on the fitted dose curve; in most records, active means well fitted activation curve with a large enough effect in the signal ratio, with a control signal flat (not every such curve was filed as active); inconclusive means small, poorly fitted or top-dose-only effect, or a change in a side signal; inactive means flat fitted curve, though single readings scatter; the % refers to the signal ratio.

Assay: Confirmation Concentration-Response Assay for Cell signaling CRE-BLA (Fsk stim)
Settings: CHO CRE-bla reporter (cAMP response element driving beta-lactamase), NKH477 EC10 stim, FRET ratio; series mostly up to 38.3 µM; activation: at the top concentration
From the text: NIH Molecular Libraries Screening Centers Network [MLSCN] NIH Chemical Genomics Center [NCGC] MLSCN Grant: 1X01MH079867-01 Assay Provider: Marshall W. Nirenberg, U.S. National Heart, Lung and Blood Institute CRE beta-lactamase Assay Overview Memories persist for different lengths of time, from seconds or minutes to a lifetime. There are two kinds of memory: short-term memory (STM) and long-term memory (LTM). STM lasts for minutes to hours, which maybe mediated by modifications of molecules involved in synaptic functions. LTM lasts for days or longer, and may be due to the formation of new synapses or restructuring of existing synapses. LTM, but not STM, requires gene transcription and synthesis of proteins. CREB (cyclic-AMP Responsive Element Binding Protein) is one of the candidates plays an important role for enhancement of some types of LTM. CREB, a family of transcription factors, regulates the transcription of genes containing cAMP Responsive Elements (CRE). CRE is a nucleotide sequence often found in the promoter regions of genes that are binding sites for CREB. Using a beta-lactamase reporter-gene under control of cAMP responsive element, a cell-based assay [CellSensor(TM) CRE-bla CHO developed by Invitrogen Corp.] was used to measure forskolin-induced signaling. The selected compounds were measured for their ability to modulate positively the action of EC10 NKH 477, a water soluble forskolin, on reporter gene activity. Compounds were screened in a titration series in 1536-well format. Positive modulators were identified based on the AC50 values derived from the screening data.
NCGC Assay Protocol Summary 2000 cells/5uL in Opti-MEM medium containing 0.5% dialyzed FBS, 0.1 mM NEAA, 1 mM sodium pyruvate and 10 mM HEPES was dispensed into 1536-well plates and cells were cultured at 37 degrees Celsius overnight. Next day 23 nL of compounds or DMSO were delivered to each well using a pin tool, and 1uL of EC10 level of NKH 477, or EC100 level of IBMX, a PDE inhibitor, in the present of NKH 477, or assay medium was added. And then the plates were incubated at 37 degrees Celsius for 3 hours. 1 uL of CCF4-dye mixture was added to each well. After incubated at room temperature for 2 hours the plates were measured on an EnVision plate reader at Excitation 405nm, Emission1=460nm and Emission 2=530nm. The %Activity was determined from the ratio of 460nm/530nm. Keywords: NIH Roadmap, MLSCN, MLSMR, qHTS, NCGC, CRE, beta-lactamase reporter-gene assay.

Question: With `Cn1c(C(=O)N2CCC3(CC2)OCCO3)cc2c(=O)n(C)c3ccccc3c21` as the molecule, how does the Potency read?
Answer: Its Potency is 25.1 µM (active).

Question: Which Potency does the source give for `COc1cc2c(c(OC)c1OC)-c1ccc(OC)c(=O)cc1[C@@H](NC(C)=O)CC2` here?
Answer: Its Potency is 5.01 µM (active).

Question: Which Potency does the source give for `Cn1c(O)c(C=NCCOc2ccc(Cl)cc2)c(=O)n(C)c1=O` here?
Answer: Its Potency is 15.8 µM (active).

Question: For `CC(C)C(=O)N1CCN(CCN=Cc2c(O)n(C)c(=O)n(C)c2=O)CC1`, which “activation” value is on record?
Answer: Its value is -11.5% (inactive).
